Results: PubChem BioAssay AID1851 (National Center for Advancing Translational Sciences (NCATS), 2009)
Screen size: about 16,000 compounds; about 5,100 (32%) were called active. About 25% were inconclusive and are not listed. The list shows a part of the results. Unmarked numbers belong to inactive results. Calls come from the whole dose curve; as a rule, active = well fitted curve in the direction sought with a large enough effect; inconclusive = small, poorly fitted or top-dose-only effect, or effect the other way; inactive = no such curve, though single readings can be large or run the other way.
% is set by controls: 0 for no effect and ±100 for the full control effect.

Each molecule was assayed against Cytochrome P450 3A4 (Homo sapiens) (UniProt P08684) (assay: Cytochrome panel assay with activity outcomes). Settings: recombinant CYP, pro-luciferin dealkylation, luminescence, p450-cyp3a4; series mostly up to 57.1 µM.
Sequence of Cytochrome P450 3A4 (Homo sapiens) (P08684 whole entry, looked up): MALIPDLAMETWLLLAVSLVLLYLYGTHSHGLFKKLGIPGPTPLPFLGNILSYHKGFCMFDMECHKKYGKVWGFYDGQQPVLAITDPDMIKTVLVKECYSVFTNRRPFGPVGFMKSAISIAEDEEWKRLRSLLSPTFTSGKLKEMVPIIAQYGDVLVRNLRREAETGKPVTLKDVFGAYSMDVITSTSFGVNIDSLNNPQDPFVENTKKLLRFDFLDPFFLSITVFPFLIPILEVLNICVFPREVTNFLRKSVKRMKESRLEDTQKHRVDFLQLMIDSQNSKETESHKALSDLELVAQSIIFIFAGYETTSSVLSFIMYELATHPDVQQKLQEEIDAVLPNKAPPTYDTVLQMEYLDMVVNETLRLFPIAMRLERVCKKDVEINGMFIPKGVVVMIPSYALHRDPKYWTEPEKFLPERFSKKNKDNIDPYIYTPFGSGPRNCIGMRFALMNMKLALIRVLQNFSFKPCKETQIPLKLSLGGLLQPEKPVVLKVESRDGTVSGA
For `C[C@@H]1C[C@H](C)CN(S(=O)(=O)c2cc(Cl)c(Oc3ccc([N+](=O)[O-])cc3Cl)c(Cl)c2)C1`, the activity, negative = inhibition was -9.23% [at 11.4 µM]. `O=C(Oc1ccccc1)N1CCC2(CCCN(c3ncccn3)C2)CC1` was tested, and the AC50 was “inactive”. For `CN(C)c1ncc2nc(CCc3ccccc3)c(=O)n(-c3ccccc3)c2n1`, the AC50 was 6.31 µM (active). Work on `CS(=O)(=O)c1ccccc1-c1nc(-c2cc(C(F)(F)F)cc(C(F)(F)F)c2)no1` yielded an activity, negative = inhibition of 4.25% [at 2.29 µM]. For `COC(=O)c1nc(NC(=O)c2ccccc2)n[nH]1`, the AC50 was “inactive”. With `COc1cccc(/C=N/Nc2nc(N3CCCC3)nc(N3CCCC3)n2)c1O` the AC50 was 10 µM (active). `N#C/C(=C\c1ccc(N2CCCC2)c([N+](=O)[O-])c1)c1nc2ccccc2[nH]1` was tested, and the AC50 was 1.58 µM (active). For `O=C(N/C(=C\c1cccnc1)C(=O)N1CCOCC1)c1cccc(Br)c1`, the AC50 was 1 µM (active). `CCCCC(=O)Nc1nnc(SCC(=O)NC2CCCC2)s1` showed an activity, negative = inhibition of -12.4% [at 2.29 µM]. In the case of `CN(C)CCO[C@@H](c1ccc(Cl)cc1)c1ccccn1`, the activity, negative = inhibition is reported as 2.09% [at 25.6 µM]. For `Cc1ccc(C2C(=O)N(C3CCCC3)CC(=O)N2CC2COc3ccccc3O2)cc1` (stereo not given), the AC50 was 3.98 µM (active). In the case of `COCCn1c(=O)c(-c2ccc(F)cc2)nc2cnc(N3CCOCC3)nc21`, the AC50 is reported as “inactive”. With `CCCN1CCN(CCCNC(=O)Cn2nc(-c3ccc(C)cc3)ccc2=O)CC1` the AC50 was “inactive”. With `COc1cc(/C=C/C(=O)O)cc(S(=O)(=O)NCCCO)c1OC` the activity, negative = inhibition was -24.1% [at 11.4 µM]. Work on `Cc1ccc(S(=O)(=O)c2cc(N3CCOCC3)nc(-c3ccccc3)n2)cc1` yielded an activity, negative = inhibition of -13.7% [at 2.29 µM]. `N[C@@H](C(=O)O)c1ccc(C(=O)O)c(O)c1` was tested, and the AC50 was “inactive”. With `COc1cccc(NC(=O)C2c3cc(OC)c(OC)cc3C(=O)N(C)C2c2cccnc2)c1` (stereo not given) the AC50 was 12.6 µM (active). In the case of `Cc1nc2cnc(N(C)C)nc2n(C2CC2)c1=O`, the AC50 is reported as “inactive”. For `O=C(c1cnccn1)N1CCC2(CCCN(c3ncccn3)C2)CC1`, the AC50 was “inactive”. In the case of `CC1Cc2ccccc2N1C(=O)Cn1c(=O)cc(O)c2ccccc21` (stereo not given), the AC50 is reported as 25.1 µM (active). In the case of `O=C(/C=C/c1ccc(Cl)cc1)Nc1ccc(N2CCCCC2)cc1`, the AC50 is reported as “inactive”. In the case of `Cc1ccccc1C(=O)c1c[nH]c(C(=O)NCC2CCCO2)c1` (stereo not given), the activity, negative = inhibition is reported as 2.67% [at 11.4 µM]. In the case of `CN(C)c1ncc2ncc(=O)n(CCC#N)c2n1`, the AC50 is reported as “inactive”. `CC(=O)NN1C(=O)/C(=C\c2ccc(C)cc2)SC1=S` was tested, and the AC50 was “inactive”. For `O=C(NCCNC[C@@H](O)COc1ccc(O)cc1)N1CCOCC1`, the AC50 was “inactive”. `CCCCOC(=O)C1=C(C)Nc2ncnn2C1c1cc(OC)ccc1OC` (stereo not given) was tested, and the AC50 was 7.08 µM (active). For `COc1ccc2nc3c(c([Si](C)(C)C(C)(C)C)c2c1)Cn1c-3cccc1=O`, the AC50 was 1.58 µM (active). `Cc1cc(C2(c3cc(C)c(O)c(C(=O)O)c3)OS(=O)(=O)c3ccccc32)cc(C(=O)O)c1O` gave an activity, negative = inhibition of 5.57% [at 11.4 µM]. With `COCCn1c(C)cc2c(c1=O)C(c1ccccc1F)C(C#N)=C(N)O2` (stereo not given) the AC50 was 5.62 µM (active). In the case of `CO/N=C\c1ccc(C(=O)N2[C@H](c3ccc(C)cc3)[C@@H](C)CC[C@H]2C(=O)OC)cc1`, the AC50 is reported as 3.16 µM (active). Work on `C=CCSc1nc2ccccc2c(=O)n1Cc1ccco1` yielded an activity, negative = inhibition of -25.8% [at 11.4 µM]. `CCOc1ccc(Cl)cc1CNCCNCCO` was tested, and the AC50 was “inactive”. With `COc1ccc(N2CCN(C(=N)/C(C(C)=O)=C(\C)O)CC2)cc1` the activity, negative = inhibition was -4.11% [at 2.29 µM]. With `COc1cc(O)oc1C=Nc1ccc(C(F)(F)F)cc1` the AC50 was 8.91 µM (active). With `CC(C)(C)NC(=O)Cn1cnc([N+](=O)[O-])n1` the AC50 was “inactive”. With `CCOC(=O)Cc1cc(=O)n2[nH]c(C)c(C#N)c2n1` the AC50 was “inactive”. `COCC(=O)N1CCC2(CCN(Cc3ccccc3)CC2)CC1` was tested, and the AC50 was “inactive”. `COc1cccc2cc3c(=O)oc4ccccc4c3nc12` gave an activity, negative = inhibition of -6.03% [at 2.29 µM]. `CCOc1ccc(CCNC(=O)C2CCN(S(=O)(=O)CC)CC2)cc1OCC` was tested, and the AC50 was 7.08 µM (active). In the case of `COCC(=O)N1CCC2(CC1)CN(c1ccccn1)C2`, the AC50 is reported as “inactive”. With `CC(=O)Nc1ccc(NC(=O)CC2Nc3cccc4cccc(c34)NC2=O)cc1` (stereo not given) the AC50 was 10 µM (active). In the case of `CC(=O)NS(=O)(=O)c1ccc(NC(=S)NC(=O)c2ccco2)cc1`, the AC50 is reported as “inactive”. In the case of `O=C(Nc1cccnc1)c1ccc2snnc2c1`, the AC50 is reported as 11.2 µM (active). In the case of `O=C(O)CCC(=O)N1CCc2cc(S(=O)(=O)NCc3cccs3)ccc21`, the AC50 is reported as “inactive”. `CCn1c2ccc(Cl)cc2c2nc3ccccc3nc21` was tested, and the AC50 was 15.8 µM (active). `Cc1ccccc1C(=O)c1cccn1CC(=O)NCc1ccco1` was tested, and the AC50 was 22.4 µM (active). For `Cn1c(-c2ccc(Br)cc2)cnc1NCc1cccnc1`, the AC50 was 3.98 µM (active). In the case of `O=C(c1cnccn1)N1CCC2(CCCN(Cc3nccs3)C2)CC1`, the AC50 is reported as 12.6 µM (active). With `CC(C)c1nc2ccccn2c1NC1CCCCC1` the AC50 was 14.1 µM (active). For `Cc1cc(C)c(C#N)c(Oc2ccccc2)n1`, the activity, negative = inhibition was -18.2% [at 11.4 µM]. For `Cc1ccnn2cc3c(=O)n(C)c(=O)n(C)c3c12`, the AC50 was “inactive”. For `Cc1cc(C)c(S(=O)(=O)Nc2cccc(C(F)(F)F)c2)c(C)c1`, the AC50 was 12.6 µM (active). In the case of `COc1c(F)c(F)c(C(=O)O)c(Nc2ccc(C)cc2)c1F`, the AC50 is reported as “inactive”. In the case of `CS(=O)(=O)N1CCN(c2ccc(C(=O)NC3C4CC5CC(C4)CC3C5)cc2[N+](=O)[O-])CC1` (stereo not given), the AC50 is reported as “inactive”. `ON(CCc1ccncc1)Cc1ccccc1` was tested, and the AC50 was 1 µM (active). In the case of `O=C(O)CNC(=O)[C@@H](CS)Cc1ccccc1`, the AC50 is reported as “inactive”. For `COC(=O)N1CCC2(CC1)CN(C(=O)Nc1ccc(OC)cc1)C2`, the AC50 was “inactive”. For `CNc1nc(NCCOC23CC4CC(CC(C4)C2)C3)nc(OCC(F)(F)F)n1`, the AC50 was 25.1 µM (active). In the case of `O=S(=O)(c1ccccc1)N1CCC2(CCCN(c3cccc(-c4ccccc4)c3)C2)CC1`, the AC50 is reported as 3.98 µM (active). In the case of `O=C(O)c1cc(N=Nc2ccc([N+](=O)[O-])cc2)ccc1O`, the activity, negative = inhibition is reported as -6.97% [at 11.4 µM]. With `COc1ncc2nc(-c3ccc(Cl)cc3)c(=O)n(-c3ccccc3)c2n1` the AC50 was “inactive”. For `CCC[C@H]1C(=O)N2C(N(C)C)=Nc3ccc(C)cc3N2C1=O`, the AC50 was “inactive”. With `CC(C)SC(=N)N` the AC50 was “inactive”. Work on `N#CC(C#N)=CNCCN1CCN(C=C(C#N)C#N)CC1` yielded an activity, negative = inhibition of -20.1% [at 11.4 µM]. With `CCCN1C(=O)C2(/C(=C(\O)c3ccc4c(c3)OCCO4)C(=O)C(=O)N2CCCOC)c2ccccc21` (stereo not given) the AC50 was “inactive”. For `N#Cc1cccc(NC(=O)N2CCCC3(CCN(C(=O)c4ccco4)CC3)C2)c1`, the AC50 was 5.01 µM (active). With `c1ccc2c(N3CCOCC3)nc(-c3ccoc3)nc2c1` the AC50 was 6.31 µM (active). In the case of `Cc1cc(C)nc(NN2C(=O)/C(=C/c3ccccc3)SC2=S)n1`, the AC50 is reported as “inactive”. `OCCCSCCO` gave an activity, negative = inhibition of -9.23% [at 11.4 µM]. In the case of `O=C(Nc1c2c(nn1-c1ccc(F)cc1)CS(=O)(=O)C2)C12CC3CC(CC(C3)C1)C2`, the AC50 is reported as 8.91 µM (active). With `Cc1cc(C(C)(C)CC(C)(C)C)ccc1OCCOCC[N+](C)(C)Cc1ccccc1` the AC50 was “inactive”. For `O=C(Cc1ccc(Cl)cc1)Nc1cccc(-c2nnc(-c3ccco3)o2)c1`, the AC50 was 7.94 µM (active). In the case of `c1ncc(-c2ccoc2)c(NC2CC2)n1`, the AC50 is reported as 7.94 µM (active). For `O=C(Nc1cccc(F)c1)N1CCC2(CC1)CCN(C(=O)c1cnccn1)CC2`, the AC50 was “inactive”. For `C[C@H](NCCc1ccc(O)cc1)[C@@H](O)c1ccc(O)cc1`, the AC50 was “inactive”. `N=C(N)[C@H](N=Nc1ccccc1)C(N)=O` showed an activity, negative = inhibition of -11.5% [at 11.4 µM]. For `CCOC(=O)C(C)n1cnc2c(oc3ccccc32)c1=O` (stereo not given), the AC50 was “inactive”. `O=C(Cc1csc(Nc2nc(=S)[nH]c3ccccc23)n1)NCc1cccc(Cl)c1` was tested, and the AC50 was 1.78 µM (active). `O=C(O)Cn1c(-c2ccccc2)nc2ccccc21` was tested, and the AC50 was “inactive”. `N[C@@H](C(=O)O)c1cc(O)ccc1Cl` was tested, and the AC50 was 15.8 µM (active). `Cc1cc2cc3c(C)cc(=O)oc3c(C)c2o1` was tested, and the AC50 was 3.98 µM (active). For `COc1ccc(C(=O)NC(=S)NNC(=O)CCc2ccccc2)cc1`, the AC50 was 11.2 µM (active). `CN(Cc1n[nH]c(=S)n1C)S(=O)(=O)c1ccccc1` was tested, and the AC50 was “inactive”. `O=C1COc2ccccc2CN1` showed an activity, negative = inhibition of 5.27% [at 2.29 µM]. `CCCC[C@H]1C[C@@H]1[C@@H]1N(P(=O)(c2ccccc2)c2ccccc2)[C@](CO)(c2ccccc2)CC12CC2` was tested, and the AC50 was 2 µM (active). For `Nc1ccc(N(S(=O)(=O)c2ccccc2)S(=O)(=O)c2ccccc2)c(Cl)c1`, the AC50 was 0.0316 µM (active). For `COc1ccc(CNc2ccnc(-c3ccccc3OC)n2)c(OC)c1`, the AC50 was 6.31 µM (active). `CCCSc1nnc(CSc2nc3nc(C)cc(C)n3n2)o1` was tested, and the activity, negative = inhibition was 5.19% [at 11.4 µM]. With `COc1cc2c(cc1OC)C(C(=O)Nc1ccccn1)C(c1cccnc1)N(C)C2=O` (stereo not given) the activity, negative = inhibition was -22% [at 11.4 µM]. With `COc1cc(C(=O)NCc2cccc3ccccc23)cc(Cl)c1OC` the AC50 was 10 µM (active). For `C[C@H](NC[C@H](O)CP(=O)(O)Cc1ccccc1)c1ccc(Cl)c(Cl)c1`, the AC50 was “inactive”. In the case of `CCOc1ccc2nc(NC(=O)c3ccc(S(=O)(=O)N4CCOCC4)cc3)sc2c1`, the AC50 is reported as “inactive”. Molecule `NNC(=O)c1ccc[n+](CCc2ccccc2)c1` has an activity, negative = inhibition of -7.56% [at 11.4 µM]. In the case of `CN(C)CCCn1cc(C2=C(c3c[nH]c4ccccc34)C(=O)NC2=O)c2ccccc21`, the AC50 is reported as 12.6 µM (active). In the case of `CCCCC(=O)NC(Nc1cc(C)ccn1)(C(=O)OCC)C(F)(F)F` (stereo not given), the AC50 is reported as 7.08 µM (active).
